Reference: article PMC3795721, “Screening for Protein-DNA Interactions by Automatable DNA-Protein Interaction ELISA”

The sequences below were run against AT4G31550 (Arabidopsis thaliana, UniProt Q9SV15 228-325) (assay: DPI-ELISA; DPI-ELISA, streptavidin 384-well plate, 1-2 pmol biotinylated dsDNA per well, crude native E. coli extract, anti-His detection; buffer as in Brand et al. [46],; high values mean tight binding). Details: tags: C-terminal His (pET-DEST42); label: 5' biotin on forward strand; dsDNA, one strand shown.
Sequence of AT4G31550 (Q9SV15 228-325): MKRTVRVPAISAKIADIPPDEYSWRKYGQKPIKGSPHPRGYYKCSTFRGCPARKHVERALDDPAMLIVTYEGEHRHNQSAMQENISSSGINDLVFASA

Row | Sequence | binding signal [absorbance]
1 | AAAAAAGCTGTCACTGTAGTCGGTCCAAAA | 0.67 ± 0.0707
2 | AAAAAATTGCATTCCACCCTTAGGTTAAAA | 0.495 ± 0.106
3 | AAAAAATTGGTTCTCATTTCTACTTCAAAA | 0.57 ± 0.127
4 | AAAAAAACCTCTTTATTCTCGATTGTAAAA | 0.585 ± 0.0495
5 | AAAAAACCTACGATGGTTCTGATCTTAAAA | 0.655 ± 0.12
6 | AAAAAATCGGGGATCCGGGCGGTTGCAAAA | 0.665 ± 0.12
7 | AAAAAAGCTCATGGCCCTGAGGATCTAAAA | 0.73 ± 0.113
8 | AAAAAACGGGATTCGAAACTTTTTGTAAAA | 0.54 ± 0.099
9 | AAAAAATTTATACTTGATCCTGGCTTAAAA | 0.575 ± 0.0636
10 | AAAAAAAATACTGCGCACTTGCACTCAAAA | 0.6 ± 0.127
11 | AAAAAAGCTAGTCGATTCGGCTTAGAAAAA | 0.68 ± 0.17
12 | AAAAAAAGTTCCAGGTCCGATGCTCAAAAA | 0.805 ± 0.318
13 | AAAAAATGCCCATGTGCACCCGTACGAAAA | 0.56 ± 0.0849
14 | AAAAAAGCATATCTTCAGAACTTGCCAAAA | 0.625 ± 0.0778
15 | AAAAAATACTCTTCCTCGTTCTTGGTAAAA | 0.57 ± 0.127
16 | AAAAAATTGCCGTCATAATTGTGGTAAAAA | 0.59 ± 0.0849
17 | AAAAAATGTATTCGTGTCCACTCCATAAAA | 0.53 ± 0.0707
18 | AAAAAACTCTTAAGGAAAGTTCCGACAAAA | 0.645 ± 0.12
19 | AAAAAAGCGCGAATTCTAGAACTATAAAAA | 0.57 ± 0.113

Row | Sequence | binding signal [absorbance]
20 | AAAAAAGATCTAGGCCTTGGGACTCAAAAA | 0.415 ± 0.0636
21 | AAAAAACCGGCACGATTTGGATATTCAAAA | 0.64 ± 0.113
22 | AAAAAAAACAAAACCTCCTAATAGCGAAAA | 0.42 ± 0.113
23 | AAAAAATGGAAGGAGAGGGATGAAATAAAA | 0.57 ± 0.156
24 | AAAAAATTCTTTTTTCTTCAAGGTCTAAAA | 0.565 ± 0.0212
25 | AAAAAATTTGTACTTTAAGTTTACATAAAA | 0.56 ± 0.0849
26 | AAAAAAGCTCGTCTCCGCCTCCTGCTAAAA | 0.785 ± 0.262
27 | AAAAAATTAGGACCATCCCCACTAGGAAAA | 0.69 ± 0.0707
28 | AAAAAACGGTCGCGATCGTTAATGATAAAA | 0.75 ± 0.17
29 | AAAAAAGGTCCAGTCCACGTCATCAGAAAA | 1.84 ± 0.431
30 | AAAAAAGTACATGCGTAGATAATGTTAAAA | 0.59 ± 0.127
31 | AAAAAATTCTAACTTAGCCTATGTCCAAAA | 0.695 ± 0.163
32 | AAAAAAGGGCGAGCGCTGGATCCACAAAA | 0.505 ± 0.106
33 | AAAAAAGAAATACCAGAAACTATCATAAAA | 0.705 ± 0.219
34 | AAAAAATGAGAGAATTTCCGGTTCAGAAAA | 0.575 ± 0.0495
35 | AAAAAAATCTCACTCCTGGTCCCCATAAAA | 0.56 ± 0.099
36 | AAAAAATATGCTACTCCACCTTGATGAAAA | 0.67 ± 0.156
37 | AAAAAAAGTTACCAGTACGCGTCGGGAAAA | 0.64 ± 0.141
38 | AAAAAATCCTTTTCTCTTTCTGTTTCAAAA | 0.575 ± 0.12
